Test results reported in ChEMBL document CHEMBL1961873, “Compounds: GSK PKIS; Assays: Nanosyn kinase panel” (2012).

Target: Dual specificity tyrosine-phosphorylation-regulated kinase 1A (Homo sapiens) (UniProt Q13627)
Conditions: at 0.1 µM

First: COc1cc2ncn(-c3cc(OCCc4ccccc4)c(C(N)=O)s3)c2cc1OC
Second: C[C@@H](Oc1cc(-n2cnc3ccc(OC4CCN(C)CC4)cc32)sc1C(N)=O)c1ccccc1Cl
The inhibition of the first is higher: 3.14% for the first, -0.72% for the second.

First: Cc1ccc(NC(=O)c2ccoc2)cc1-c1ccc(C(=O)NCC2CC2)cc1
Second: NS(=O)(=O)c1ccc(N/N=C2\C(=O)Nc3ccc(C(=O)NCCCn4ccnc4)cc32)cc1
The inhibition of the first is lower: 2.62% for the first, 7.66% for the second.

Going from `NCc1ccc(-n2c(-c3nonc3N)nc3cnccc32)cc1` to `COc1cccc(-n2cnc3c(N/N=C/c4ccncc4)ncnc32)c1`, the inhibition falls from 8.53% to -3.39%.

Target: Dual specificity tyrosine-phosphorylation-regulated kinase 1A (Homo sapiens) (UniProt Q13627)
Conditions: at 1 µM

Compared with `CS(=O)(=O)CCNCc1cc(-c2cc3c(Nc4ccc(OCc5cccc(F)c5)c(Cl)c4)ncnc3s2)cs1`, `CS(=O)(=O)CCNCc1ccc(-c2ccc3ncnc(Nc4ccc(OCc5ccccc5)c(Br)c4)c3c2)o1` is lower in inhibition: 3.13% for the first, -2.54% for the second.

Going from `CCC(=O)Nc1ccc(C)c(-c2ccc(C(=O)NCC3CC3)cc2)c1` to `Cc1ccc(NC(=O)c2ccoc2)cc1-c1ccc(C(=O)NCC2CC2)cc1`, the inhibition rises from 3.18% to 3.4%.

Compared with `COc1cc(Nc2ncc3c(C)nc(-c4cccc(C(F)(F)F)c4)n3n2)cc(OC)c1OC`, `CN(C)CCCNc1nccc(-c2c(-c3ccc(F)cc3)nn3cc(C(F)(F)F)ccc23)n1` is lower in inhibition: 29.8% for the first, 1.55% for the second.

First: Fc1ccc(-c2nc3n(c2-c2ccncc2)CCS3)cc1
Second: Fc1ccc(-c2c(-c3ccncc3)nc3n2CCS3)cc1
The inhibition of the first is higher: 0.87% for the first, 0.34% for the second.

First: NC(=O)c1cc(-c2ccncc2)cc(-c2ccccc2)c1N
Second: NC(=O)c1cc(-c2ccc(F)cc2)cc(-c2ccncc2)c1N
The inhibition of the first is higher: 29.2% for the first, 3.02% for the second.

Going from `CCc1nccc2c1nc(-c1nonc1N)n2CC` to `NCc1ccc(-n2c(-c3nonc3N)nc3cnccc32)cc1`, the inhibition rises from 7.05% to 37.5%.

Compared with `CN(C)c1ccc2c(c1)/C(=C/Nc1ccc(S(N)(=O)=O)cc1)C(=O)N2`, `C/C(Nc1ccc(S(N)(=O)=O)cc1)=C1/C(=O)Nc2ccccc21` is lower in inhibition: 33.4% for the first, 11.5% for the second.

First: Cc1nnc(-c2ccc(C)c(-c3ccc(C(=O)NCc4ccc(Cl)cc4)cc3)c2)o1
Second: Cc1ccc(C(=O)NC2CCC2)cc1-c1ccc(C(=O)NCC2CC2)cc1
The inhibition of the first is lower: 0.5% for the first, 5.39% for the second.

First: Clc1ccc(CNc2nccc(-c3cnn4ncccc34)n2)cc1
Second: CCN(CC)Cc1ccc(Nc2nccc(-c3cnn4ncccc34)n2)cc1
The inhibition of the first is lower: 58% for the first, 88% for the second.

Compared with `c1ccc(-c2n[nH]cc2-c2ccnc(-c3ccc(OCCN4CCOCC4)cc3)c2)nc1`, `Fc1ccc(-c2ncn(CCCN3CCOCC3)c2-c2ccncc2)cc1` is lower in inhibition: 5.39% for the first, 0.01% for the second.

First: CCS(=O)(=O)c1ccc(OC)c(Nc2ncc(-c3cccc(-c4ccccc4F)c3)o2)c1
Second: CCS(=O)(=O)c1ccc(OC)c(Nc2ncc(-c3ccccc3Cl)o2)c1
The inhibition of the first is higher: 26% for the first, 5.06% for the second.

Compared with `COc1cc2ncn(-c3cc(OCc4cccs4)c(C(N)=O)s3)c2cc1OC`, `COc1cc2ncn(-c3cc(OCCc4ccccc4)c(C(N)=O)s3)c2cc1OC` is higher in inhibition: -0.93% for the first, 3.09% for the second.

Going from `O=C1Nc2ccccc2/C1=C/Nc1ccc(-n2cncn2)cc1` to `NS(=O)(=O)c1ccc(N/N=C2\C(=O)Nc3ccc(C(=O)NCCCn4ccnc4)cc32)cc1`, the inhibition rises from 14.3% to 15.9%.

Going from `CCc1cccc(CC)c1/C=C/c1cncc(C(=O)NC)c1` to `O=C(NCC1CC1)c1ccc(-c2cccc(C(=O)NC3CC3)c2)cc1`, the inhibition falls from 5.03% to 2.88%.

Going from `COc1ccc2ncn(-c3cc(O[C@H](C)c4ccccc4Cl)c(C(N)=O)s3)c2c1` to `C[C@@H](Oc1cc(-n2cnc3ccc(OC4CCN(C)CC4)cc32)sc1C(N)=O)c1ccccc1Cl`, the inhibition falls from 0.78% to 0.72%.

Compared with `O=C1Nc2ccc(I)cc2C1=Cc1cc(Br)c(O)c(Br)c1`, `COc1ccc2cc(-c3c(-c4ccncc4)nc(-c4ccc([S+](C)[O-])cc4C)n3C)ccc2c1` (centres undefined) is higher in inhibition: 4.99% for the first, 7.26% for the second.

Compared with `COC(=O)Nc1nc2ccc(Sc3ccc(NC(=O)Nc4cc(C(F)(F)F)ccc4F)cc3)cc2[nH]1`, `COc1cccc(-n2cnc3c(N/N=C/c4ccncc4)ncnc32)c1` is higher in inhibition: 1.72% for the first, 2.17% for the second.

Target: Dual specificity tyrosine-phosphorylation-regulated kinase 1B (Homo sapiens) (UniProt Q9Y463);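 further: values are mean percent inhibition of DYRK1B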
Conditions: at 0.1 µM

Chain of Dual specificity tyrosine-phosphorylation-regulated kinase 1B (Homo sapiens) (Q9Y463 whole entry, looked up): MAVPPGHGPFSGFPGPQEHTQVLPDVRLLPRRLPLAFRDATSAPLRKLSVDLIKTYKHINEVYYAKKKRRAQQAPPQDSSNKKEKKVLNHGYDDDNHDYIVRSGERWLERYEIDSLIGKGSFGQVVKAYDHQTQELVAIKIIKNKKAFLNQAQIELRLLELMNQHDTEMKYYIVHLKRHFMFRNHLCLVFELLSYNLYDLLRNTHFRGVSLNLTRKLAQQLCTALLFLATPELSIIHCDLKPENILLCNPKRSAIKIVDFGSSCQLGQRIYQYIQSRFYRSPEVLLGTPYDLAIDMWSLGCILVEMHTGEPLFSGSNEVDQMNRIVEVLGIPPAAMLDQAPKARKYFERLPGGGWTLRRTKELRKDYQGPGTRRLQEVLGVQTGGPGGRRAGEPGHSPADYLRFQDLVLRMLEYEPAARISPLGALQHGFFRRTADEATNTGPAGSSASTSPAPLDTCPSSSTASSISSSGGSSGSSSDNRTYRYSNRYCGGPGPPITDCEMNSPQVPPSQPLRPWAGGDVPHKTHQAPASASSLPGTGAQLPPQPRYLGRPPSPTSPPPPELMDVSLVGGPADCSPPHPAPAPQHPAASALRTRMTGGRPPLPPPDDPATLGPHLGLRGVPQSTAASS

Going from `CS(=O)(=O)CCNCc1cc(-c2cc3c(Nc4ccc(OCc5cccc(F)c5)c(Cl)c4)ncnc3s2)cs1` to `CS(=O)(=O)CCNCc1ccc(-c2ccc3ncnc(Nc4ccc(OCc5ccccc5)c(Br)c4)c3c2)o1`, the inhibition falls from -1.81% to -5.79%.

First: CCC(=O)Nc1ccc(C)c(-c2ccc(C(=O)NCC3CC3)cc2)c1
Second: Cc1ccc(NC(=O)c2ccoc2)cc1-c1ccc(C(=O)NCC2CC2)cc1
The inhibition of the first is lower: -0.71% for the first, -0.58% for the second.

Compared with `COc1cc(Nc2ncc3c(C)nc(-c4cccc(C(F)(F)F)c4)n3n2)cc(OC)c1OC`, `CN(C)CCCNc1nccc(-c2c(-c3ccc(F)cc3)nn3cc(C(F)(F)F)ccc23)n1` is lower in inhibition: 0.38% for the first, -2.7% for the second.

Going from `Fc1ccc(-c2nc3n(c2-c2ccncc2)CCS3)cc1` to `Fc1ccc(-c2c(-c3ccncc3)nc3n2CCS3)cc1`, the inhibition falls from -3.06% to -4.54%.

First: NC(=O)c1cc(-c2ccncc2)cc(-c2ccccc2)c1N
Second: NC(=O)c1cc(-c2ccc(F)cc2)cc(-c2ccncc2)c1N
The inhibition of the first is higher: 3.05% for the first, -0.78% for the second.

Going from `CCc1nccc2c1nc(-c1nonc1N)n2CC` to `NCc1ccc(-n2c(-c3nonc3N)nc3cnccc32)cc1`, the inhibition rises from 2.47% to 5.66%.

Compared with `CN(C)c1ccc2c(c1)/C(=C/Nc1ccc(S(N)(=O)=O)cc1)C(=O)N2`, `C/C(Nc1ccc(S(N)(=O)=O)cc1)=C1/C(=O)Nc2ccccc21` is lower in inhibition: 4.54% for the first, 2.13% for the second.

First: Cc1nnc(-c2ccc(C)c(-c3ccc(C(=O)NCc4ccc(Cl)cc4)cc3)c2)o1
Second: Cc1ccc(C(=O)NC2CCC2)cc1-c1ccc(C(=O)NCC2CC2)cc1
The inhibition of the first is lower: -2.54% for the first, 1.78% for the second.

Going from `Clc1ccc(CNc2nccc(-c3cnn4ncccc34)n2)cc1` to `CCN(CC)Cc1ccc(Nc2nccc(-c3cnn4ncccc34)n2)cc1`, the inhibition rises from 28.6% to 43.6%.

Compared with `c1ccc(-c2n[nH]cc2-c2ccnc(-c3ccc(OCCN4CCOCC4)cc3)c2)nc1`, `Fc1ccc(-c2ncn(CCCN3CCOCC3)c2-c2ccncc2)cc1` is lower in inhibition: 7.33% for the first, -0.42% for the second.

First: CCS(=O)(=O)c1ccc(OC)c(Nc2ncc(-c3cccc(-c4ccccc4F)c3)o2)c1
Second: CCS(=O)(=O)c1ccc(OC)c(Nc2ncc(-c3ccccc3Cl)o2)c1
The inhibition of the first is higher: 3.9% for the first, 1.56% for the second.

Compared with `COc1cc2ncn(-c3cc(OCc4cccs4)c(C(N)=O)s3)c2cc1OC`, `COc1cc2ncn(-c3cc(OCCc4ccccc4)c(C(N)=O)s3)c2cc1OC` is higher in inhibition: -3.74% for the first, 1.95% for the second.

Compared with `O=C1Nc2ccccc2/C1=C/Nc1ccc(-n2cncn2)cc1`, `NS(=O)(=O)c1ccc(N/N=C2\C(=O)Nc3ccc(C(=O)NCCCn4ccnc4)cc32)cc1` is higher in inhibition: 3.43% for the first, 4.25% for the second.

First: CCc1cccc(CC)c1/C=C/c1cncc(C(=O)NC)c1
Second: O=C(NCC1CC1)c1ccc(-c2cccc(C(=O)NC3CC3)c2)cc1
The inhibition of the first is higher: 1.08% for the first, 0.66% for the second.

Compared with `COc1ccc2ncn(-c3cc(O[C@H](C)c4ccccc4Cl)c(C(N)=O)s3)c2c1`, `C[C@@H](Oc1cc(-n2cnc3ccc(OC4CCN(C)CC4)cc32)sc1C(N)=O)c1ccccc1Cl` is higher in inhibition: -5.09% for the first, -4.55% for the second.

First: O=C1Nc2ccc(I)cc2C1=Cc1cc(Br)c(O)c(Br)c1
Second: COc1ccc2cc(-c3c(-c4ccncc4)nc(-c4ccc([S+](C)[O-])cc4C)n3C)ccc2c1 (centres undefined)
The inhibition of the first is lower: -0.26% for the first, 2.45% for the second.

First: COC(=O)Nc1nc2ccc(Sc3ccc(NC(=O)Nc4cc(C(F)(F)F)ccc4F)cc3)cc2[nH]1
Second: COc1cccc(-n2cnc3c(N/N=C/c4ccncc4)ncnc32)c1
The inhibition of the first is higher: 1.9% for the first, -3.26% for the second.
